About 3,300 (8.5%) of roughly 39,000 compounds were called active. This excerpt belongs to a sample that is enriched for actives.
What follows are molecules tested on HepG2 (assay: cytotoxicity call (relative viability < 0.9)). Conditions: 10 µM.

SMILES	cytotoxicity call
COc1ccc(-c2c(C)oc3ccc(Cl)cc23)cc1	active
Cc1noc(C)c1NC(=O)Nc1ccc2c(c1)C(=O)N([C@H](C)CO)C[C@H](C)[C@@H](CN(C)CC1CCCCC1)OCCCC[C@H](C)O2	inactive
[N-]=[N+]=Nc1ccccc1C[C@@]1(C(=O)NCc2ccccc2)N=C(c2ccc(OCCCO)cc2)O[C@@H]1c1ccccc1	inactive
C[C@@H]1CN([C@@H](C)CO)C(=O)c2cc(NS(=O)(=O)c3ccc(F)cc3)ccc2O[C@@H]1CN(C)S(=O)(=O)c1cccs1	inactive
Cc1ccc(S(=O)(=O)N[C@H]2CC[C@@H](CC(=O)NCc3ccc(Cl)c(Cl)c3)O[C@@H]2CO)cc1	inactive
CC[C@H]1OC(=O)[C@H](C)[C@@H](O[C@H]2C[C@@](C)(OC)[C@@H](O)[C@H](C)O2)[C@H](C)[C@@H](O[C@@H]2O[C@H](C)C[C@H](N(C)C)[C@H]2O)[C@](C)(O)C[C@@H](C)C(=O)[C@H](C)[C@@H](O)[C@]1(C)O	active
C[C@@H]1CN([C@H](C)CO)C(=O)c2cc(NS(=O)(=O)c3ccc(F)cc3)ccc2O[C@@H](C)CCCCO[C@H]1CN(C)S(=O)(=O)c1ccc(Cl)cc1	inactive
CCC1(O)C(=O)OCc2c1cc1n(c2=O)Cc2cc3c(CN(C)C)c(O)ccc3nc2-1.Cl (stereo not given)	active
Cn1c(=O)c2[nH]c(Br)nc2n(C)c1=O [listing 2 of 2 here]	inactive
C[C@@H]1CCCCO[C@H](CN(C)C(=O)Nc2ccc(C(F)(F)F)cc2)[C@H](C)CN([C@H](C)CO)C(=O)c2cc(NS(=O)(=O)c3ccc(Cl)cc3)ccc2O1	active
Cc1ccc(S(=O)(=O)N2C[C@@H](O)COC[C@@H]3O[C@H](CC(=O)NCc4ccc(Cl)c(Cl)c4)CC[C@H]32)cc1	inactive
C[C@@H]1CN([C@H](C)CO)C(=O)c2cc(NC(=O)Cc3ccccc3)ccc2O[C@@H]1CN(C)Cc1ccc(Oc2ccccc2)cc1	inactive
OC[C@H]1O[C@H](C#Cc2ccccc2)C=C[C@@H]1O	inactive
O=C(C[C@@H]1CC=CCCC(=O)OC[C@@H](Cc2c[nH]c3ccccc23)NC1=O)N[C@@H](CO)Cc1ccccc1	inactive
NC(=O)NCC#Cc1ccc2c(c1)[C@]1(C(=O)N2)[C@H](C(N)=O)[C@H]2C(=O)O[C@H](c3ccccc3)[C@H](c3ccccc3)N2[C@@H]1c1ccccc1OCCO	inactive
C[C@H]1CN([C@@H](C)CO)C(=O)c2cccc(NC(=O)c3ccc(-c4nccs4)cc3)c2O[C@H]1CN(C)S(=O)(=O)c1ccc(Cl)cc1	inactive
C[C@@H]1CCCCO[C@@H](CN(C)Cc2ccc(Cl)c(Cl)c2)[C@H](C)CN([C@@H](C)CO)C(=O)c2cc(NC(=O)CCC(F)(F)F)ccc2O1	inactive
COC(=O)[C@@H](Cc1ccc(-n2cc(COc3ccccc3/C=C(C)/C=C/C(=O)NO)nn2)cc1)N1CC2=CCCC=C[C@@H]2[C@H]1[C@H](O)Cc1ccccc1	active
C=CC(=O)Nc1cccc(Nc2nc(Nc3ccc(NC4CN(CCF)C4)cc3OC)ncc2C(F)(F)F)c1	active
C[C@@H]1CN([C@H](C)CO)C(=O)Cc2cc(NS(=O)(=O)c3ccccc3)ccc2O[C@H]1CN(C)Cc1ccc(C(=O)O)cc1	inactive
CC(=O)O[C@H]1CC(C)(C)C[C@H]2[C@]13CO[C@@]21CC[C@@H]2[C@@]4(C)CC[C@H](O[C@@H]5O[C@H](C(=O)O)[C@@H](O)[C@H](O[C@@H]6O[C@H](CO)[C@H](O)[C@H](O)[C@H]6O[C@@H]6O[C@@H](C)[C@H](O)[C@@H](O)[C@H]6O)[C@H]5O[C@@H]5O[C@H](CO)[C@@H](O)[C@H](O)[C@H]5O)C(C)(C)[C@@H]4CC[C@@]2(C)[C@]1(C)C[C@H]3O	active
C[C@H](CO)N1C[C@H](C)[C@@H](CN(C)Cc2ccc(Cl)c(Cl)c2)OCCCC[C@H](C)Oc2ccc(NC(=O)Nc3ccc(C(F)(F)F)cc3)cc2C1=O	active
C[C@H](CO)N1C[C@H](C)[C@H](CN(C)Cc2ccc(Oc3ccccc3)cc2)Oc2ccc(NC(=O)CCC(F)(F)F)cc2C1=O	inactive
Cc1ccc(CN)cc1Cl	inactive
CN(C)CC(=O)N[C@@H]1CC[C@H](CCNC(=O)C2CCC2)O[C@H]1CO	inactive

SMILES	cytotoxicity call
CC[C@H](C)[C@H]1O[C@]2(C=C[C@@H]1C)C[C@@H]1C[C@@H](C/C=C(\C)[C@@H](O[C@H]3C[C@H](OC)[C@@H](O[C@H]4C[C@H](OC)[C@@H](NC(C)=O)[C@H](C)O4)[C@H](C)O3)[C@@H](C)/C=C/C=C3\CO[C@@H]4[C@H](O)C(C)=C[C@@H](C(=O)O1)[C@]34O)O2	active
C[C@H](CO)N1C[C@H](C)[C@@H](CN(C)Cc2ccncc2)OCCCC[C@H](C)Oc2ccc(NC(=O)NC3CCCCC3)cc2C1=O	inactive
C[C@H](CO)N1C[C@H](C)[C@H](CN(C)Cc2ccccc2)OCCCC[C@H](C)Oc2ccc(NS(=O)(=O)c3cccs3)cc2C1=O	inactive
C[C@@H]1CN([C@H](C)CO)C(=O)c2cc(Br)cnc2O[C@H]1CN(C)C(=O)Nc1ccc(F)cc1	inactive
CO[C@H](CN(C)C(=O)c1ccc2c(c1)OCO2)[C@H](C)CN([C@@H](C)CO)S(=O)(=O)c1ccc(C)cc1	inactive
C[C@@H]1CCCCO[C@@H](CN(C)C(=O)Nc2cccc3ccccc23)[C@H](C)CN([C@@H](C)CO)C(=O)c2cc(NS(=O)(=O)c3ccccc3)ccc2O1	inactive
CCS(=O)(=O)N1C[C@]2(CN(C2)C(=O)c2ccc3c(c2)OCO3)c2c(n(c3cc(ccc23)OC)C)[C@H]1CO	inactive
CO[C@H]1O[C@H](CO)[C@@H](OC(=O)Nc2ccccc2-c2ccccc2)[C@H](OC(=O)Nc2ccc3c(c2)OCO3)[C@@H]1OC(=O)Nc1ccc2c(c1)OCO2	inactive
C[C@H](CO)N1C[C@H](C)[C@@H](CN(C)Cc2ccc(-c3ccccc3)cc2)Oc2ccc(NC(=O)c3ccncc3)cc2CC1=O	inactive
CN(C)CCN1CCN(C)C2(CCN(S(=O)(=O)C3CC3)CC2)C1=O	inactive
C[C@H](CO)N1C[C@H](C)[C@H](CN(C)S(=O)(=O)c2cn(C)cn2)Oc2ncc(C#CCN(C)C)cc2C1=O	inactive
C[C@H]1CN([C@@H](C)CO)C(=O)Cc2cc(NC(=O)Nc3ccc(C#N)cc3)ccc2O[C@H]1CN(C)S(=O)(=O)c1ccc(Oc2ccccc2)cc1	inactive
CCOC(=O)[C@H]1C/C=C/C[C@H](C(=O)OCC)C(=O)O[C@H]2[C@@H](OC)O[C@H](CO)[C@@H](OC(=O)c3ccc(Br)cc3)[C@@H]2OC1=O	inactive
CN1CCN2c3ccccc3Cc3ccccc3C2C1.Cl (stereo not given)	inactive
O=c1c(O)c(-c2ccc(O)c(O)c2)oc2cc(O)cc(O)c12	inactive
COc1ccc(NC(=O)Nc2ccc3c(c2)C(=O)N([C@H](C)CO)C[C@@H](C)[C@@H](CN(C)Cc2ccc(C(F)(F)F)cc2)OCCCC[C@@H](C)O3)cc1	active
c1ccc(-n2ncc3c2ncn2nnnc32)cc1	inactive
COCC(=O)N(C)C[C@@H]1Oc2cc(C#Cc3ccccc3)ccc2S(=O)(=O)N([C@@H](C)CO)C[C@H]1C	inactive
Cc1ccc(S(=O)(=O)N(C)C[C@H]2Oc3ccc(NC(=O)Nc4cccc5ccccc45)cc3CC(=O)N([C@@H](C)CO)C[C@H]2C)cc1	inactive
Cn1c(=O)c2[nH]c(Br)nc2n(C)c1=O [listing 1 of 2 here]	inactive
COc1ccc(S(=O)(=O)Nc2ccc3c(c2)C(=O)N([C@@H](C)CO)C[C@H](C)[C@H](CN(C)C(=O)NC(C)C)O3)cc1	inactive
CC(=O)OCC(=O)C1(O)CCC2C3CCC4=CC(=O)CCC4(C)C3C(O)CC21C (stereo not given)	inactive
CC1(COc2ccc3c(c2)ncn3-c2ccc3cccc(N4CCC(N)CC4)c3n2)COC1	active
Cn1cnc(CCNC(=O)C[C@H]2CC[C@H]3[C@@H](COC[C@H](O)CN3C(=O)C3CC3)O2)c1	inactive
COc1ccc(NC(=O)Nc2ccc3c(c2)C(=O)N([C@@H](C)CO)C[C@H](C)[C@H](CN(C)S(=O)(=O)c2cccs2)OCCCC[C@H](C)O3)cc1	inactive

Reference: the antibiotic and cytotoxicity screens of Wong et al. (2023)
